Source: PubChem
Rows were chosen to be rich in hits. Some 13% of all compounds tested hit in one or more screens of this group.
AID923: qHTS Assay for Allosteric/Competitive Inhibitors of Caspase-1: Spectroscopic Profiling in AFC Spectral Region; compound fluorescence, AFC spectral region (405/520 nm); Potency, µM (series often up to 57.5 µM), for the others: at the highest dose fluorescence increase, most hits filed as activators; hit rate 1.1% among 75,000; further: potency means the concentration at half of the fitted maximal effect; 0% is about no effect
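Compound autofluorescence profiled at 405 nm ex/520 nm em during kinetic caspase 1 run (50 nM enzyme, 5 uM Ac-WEHD-AFC, HEPES pH 7.5, 10 mM DTT). Titration up to 57 uM; baseline from regression intercept, normalized to AFC standard curve.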
HADH2 inh: HADH2 (human) dehydrogenase inhibition. recombinant HADH2, NADH fluorescence, beta-hydroxybutyryl-CoA. hit rate 3.4% among 73,000. AID 886. Potency, µM (titrated, usually from 57.1 µM), for the others: top-dose activity change, negative = inhibition, usual class: inhibitors; further: potency means the concentration at half of the fitted maximal effect; on the % scale 0 is the no-effect control and ±100 the full control effect; nearly all actives have a fitted effect of over 60% in size
Target sequence (Q99714 whole entry, looked up, one chain of several): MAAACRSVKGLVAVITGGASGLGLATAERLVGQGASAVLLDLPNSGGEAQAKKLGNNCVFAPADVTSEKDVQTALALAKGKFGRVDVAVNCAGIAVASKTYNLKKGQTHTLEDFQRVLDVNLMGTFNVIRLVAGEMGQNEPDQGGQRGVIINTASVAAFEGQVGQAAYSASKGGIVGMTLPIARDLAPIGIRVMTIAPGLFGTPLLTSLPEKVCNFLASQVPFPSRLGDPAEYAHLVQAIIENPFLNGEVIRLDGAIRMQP
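Activity measured as NADH fluorescence gain (360/450 nm), taken as the change between first and last reads of a 4-min kinetic run. Conditions: pH 9.0 Tris buffer, 20 nM E. coli-expressed His-tagged enzyme, 1 mM NAD+, 90 uM beta-hydroxybutyryl-CoA; 15-min compound preincubation.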
4MU fluor: compound fluoresces in the 4-MU spectral region; compound autofluorescence, 340/450 nm, 4-MU equivalents; active compounds read high; max dye-equivalent concentration, M; hit rate 11% among 59,000; in the data active means max dye-equivalent concentration above about 10 nM; inconclusive means mostly about 1.1 nM to 9.6 nM
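Compounds in 100 mM Tris, pH 8.0, incubated 15 min at room temperature, then fluorescence read at 340 nm excitation/450 nm emission. Signal converted to 4-MU dye-equivalent concentration using an on-plate six-point 4-MU standard curve.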
HSD17B inhib: inhibitors of human HSD17B10 dehydrogenase; recombinant HSD17B10, NADH fluorescence kinetic; Potency, µM (titrated, usually from 57.1 µM), for inactives: at the top dose activity change, negative = inhibition, usual class: inhibitors; hit rate 7.6% among 75,000; AID 893;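 further: the protocol describes HADH2 (HSD17B10) and not the HSD17B4 of the title; potency means the concentration at half of the fitted maximal effect; on the % scale 0 is the no-effect control and ±100 the full control effect; nearly all actives have a fitted effect of over 70% in size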
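Activity followed as NADH fluorescence increase (ex 360, em 450 nm) every 30 seconds for 4 min, using final 90 uM beta-hydroxybutyryl CoA and 1 mM NAD+. Recombinant His-tagged enzyme, 20 nM, pH 9.0 Tris buffer, 15 min compound preincubation.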
A350 autofl: A350 region autofluorescence. Compound autofluorescence, 340/450 nm, Alexa 350 dye-equivalents; active compounds read high. max dye-equivalent concentration, M. AID 590. hit rate 11% among 59,000; in the data active means max dye-equivalent concentration above about 10 nM; inconclusive means mostly about 1.1 nM to 9.6 nM
* = called active by the depositor; i = inactive; ? = inconclusive; . = no result given; ! = repeats disagree; [ ] = another dose, or the depositor's remark. Unless noted, the call rests on the fitted dose curve; in most records, active means well fitted curve in the direction sought with a large enough effect; inconclusive means small, poorly fitted or top-dose-only effect, or another doubt; inactive means no such curve, though single readings can be large; an effect the other way counts as inactive or inconclusive.

SMILES	AID923	HADH2 inh	4MU fluor	HSD17B inhib	A350 autofl
CCOC(=O)c1c(C)n(Cc2ccco2)c2ccc(OC)cc12	3%	-11%	.	-18%	.
Cc1cc(OCC(=O)Nc2cc(C)nn2-c2ccccn2)c2c3c(c(=O)oc2c1)CCC3	0%	?	?	?	?
COc1ccc2c(c1O)-c1cccc3c1[C@H](C2)N(C)CC3	-1%	20µM*	1.2e-08M*	25µM*	1.1e-08M*
CC(C)C(OC(=O)c1ccco1)C(=O)NCc1ccco1 (centres undefined)	2%	-23%	i	?	i
C[C@@H]1O[C@@H](O[C@H]2C[C@@H](O)[C@]3(CO)[C@@H]4[C@@H](O)C[C@]5(C)[C@H]([C@@H]6COC(=O)C6)CC[C@@]5(O)[C@H]4CC[C@@]3(O)C2)[C@H](O)[C@H](O)[C@@H]1O	0%	-25%	i	-3%	i
O=c1oc(Cl)c(Cl)c2ccccc12	-1%	3.2µM*	?	-9%	?
CN1CCN(c2ccc3ccccc3n2)CC1	0%	2%	1.7e-08M*	-9%	1.6e-08M*
CC[C@@H]1CN2CC[C@@H]1C[C@H]2[C@@H](O)c1ccnc2ccc(OC)cc12	.	-6%	i	.	i
CN1C(=O)N(C)C(=O)C2(Cc3cc(N)ccc3N3CCN(c4ccccc4F)CC32)C1=O (centres undefined)	-1%	-3%	i	8%	i
N#Cc1c(/N=C/c2c(O)n(Cc3ccco3)c(=O)[nH]c2=O)sc2c1CCCC2	4%	25µM*	i	?	i
COCCOC(=O)c1c(N)n(Cc2ccco2)c2nc3ccccc3nc12	.	.	3.9e-06M*	.	4.5e-06M*
CCCOC(=O)COc1cc(C)cc2oc(=O)c3c(c12)CCC3	0%	30%[11.4 µM]	.	32µM*	.
CSc1ccc2c(c1)c(CCN)c(C)n2Cc1ccccc1Cl	-1%[11.5 µM]	24%[11.4 µM]	1e-08M*	2%[11.4 µM]	1.1e-08M*
C[C@@]12CC[C@H]3[C@@H](CC=C4C[C@H](OS(=O)(=O)O)CC[C@]43C)[C@H]1CCC2=O	-1%	-5%	i	-3%	i
c1ccc(N2CCC3(CCNCC3)CC2)nc1	-1%	1%	i	20µM*	i
CC(C)(C)n1c(O)c(C=Nc2ccc3c(c2)CCC3)c(=O)[nH]c1=O	-1%	-2%	5e-08M*	0%	4.7e-08M*
O=C1NC(=O)C2(Cc3ccccc3N3CCCC32)C(=O)N1c1ccccc1 (centres undefined)	19%	1%	1.9e-08M*	?	2.1e-08M*
C[C@@H](Cc1ccc(O)cc1)NC[C@@H](O)c1cc(O)cc(O)c1	.	?	i	-7%[25.6 µM]	i
CN1CC[C@@H]2CN3CCc4cccc(c43)[C@H]2C1	-4%	-2%	.	32µM*	.
O=C1CCc2c(ccc3ccccc23)O1	3%	40µM*	.	25µM*	.
CO[C@@H](C)[C@](O)(C(=O)OC1=CCN2CC[C@H](O)[C@H]12)C(C)C	.	10%	i	.	i
CCCCC(CC)COC(=O)c1ccc(C(=O)OCC(CC)CCCC)c(C(=O)OCC(CC)CCCC)c1 (centres undefined)	-1%	5%	.	5%	.
COc1ccc2c(c1O)-c1c(OC)c(OC)cc3c1[C@@H](C2)N(C)CC3	2%	-18%	i	-18%	i
CCC#N	-2%	-8%	.	0%	.
COc1ccc2c(c1O)-c1c(OC)c(OC)cc3c1[C@H](C2)N(C)CC3	-1%	2%	i	?	i
SMILES	AID923	HADH2 inh	4MU fluor	HSD17B inhib	A350 autofl
CC(=O)Oc1c2c(c(CC=C(C)C)c3c1C(=O)C1=CC4CC5C(C)(C)OC(C/C=C(\C)C(=O)O)(C4=O)[C@]15O3)OC(C)(CCC=C(C)C)C=C2 (some centres undefined)	4%	.	.	10µM*	.
CC(=O)OC1=CC2=CC[C@H]3[C@H]4CCC(=O)[C@@]4(C)CC(=O)[C@]3(S)[C@]2(C)CC1	0%[11.5 µM]	?	i	-7%[11.4 µM]	i
CN(C)c1ccc2c(c1)N=C(c1ccco1)OP2(=S)N1CCOCC1 (centres undefined)	0%	7.9µM*	i	?	i
N#CC(C#N)=Cc1ccc([N+](=O)[O-])c(O)c1	-6%	?	i	?	i
N#C/C(=C\c1ccc(O)c(O)c1)C(=O)NCCCNC(=O)/C(C#N)=C/c1ccc(O)c(O)c1	-2%	16µM*	i	?	i
CCOP(=O)(C#CC(C)(C)C)C1(O)CCCCC1 (centres undefined)	-1%	7%	1.8e-08M*	7%	2.2e-08M*
c1ccc(N2CCC3(CCNCC3)CC2)cc1	2%	5%	i	-3%	i
COc1cc2c(cc1OC)[C@@]13CCN4CC5=CCO[C@H](CC(=O)O)[C@@H]([C@H]1N2)[C@H]5C[C@H]43	0%[11.5 µM]	1%[11.4 µM]	i	3%[11.4 µM]	i
CC(C)OC(=O)c1c(N)n(Cc2ccco2)c2nc3ccccc3nc12	.	.	3e-06M*	.	3.3e-06M*
COc1cc([C@@H](O)CN)ccc1O	-2%	13%	i	-3%	i
CCOc1cc(-c2ccc(N)c(OCC)c2)ccc1N	3%	20µM*	i	25µM*	i
COC(=O)c1ccc(COc2cc(C)cc3oc(=O)c4c(c23)CCCC4)o1	-1%	103%[11.4 µM]	.	32µM*	.
Cc1ccc(-c2cn3c(=S)[nH]nc3s2)cc1	1%	32µM*	i	?	i
CN(C)[C@@H]1C(=O)C(C(N)=O)=C(O)[C@]2(O)C(=O)C3=C(O)c4c(O)cccc4[C@@](C)(O)[C@@H]3C[C@@H]12	.	-13%	i	.	i
CCNCCC1(CC)C(=O)NC(=O)NC1=O	2%[11.5 µM]	-2%[11.4 µM]	i	7%[11.4 µM]	i
c1ccc(CCN2CCOCC2)nc1	6%[11.5 µM]	3%[11.4 µM]	i	14%[11.4 µM]	i
N[C@@H]1C=CC=C(C(=O)O)C1	-5%	?	i	-5%	i
Cc1cc(OCC(=O)O)c2c3c(c(=O)oc2c1)CCCC3	-1%	32µM*	3.7e-08M*	32µM*	4.3e-08M*
CCCN1CCc2cccc3c2[C@@H]1Cc1ccc(O)c(O)c1-3	-4%	0.5µM*	1.9e-08M*	20µM*	1.7e-08M*
NC(N)=NC(=O)c1nc(Cl)c(N)nc1N	0%	32µM*!	6.1e-07M*	32µM*	6.6e-07M*
CN1CCN(c2ccc3nc(-c4ccc5nc(-c6ccc(O)cc6)[nH]c5c4)[nH]c3c2)CC1	1%[11.5 µM]	-29%[11.4 µM]	1.7e-08M*	3.2µM*	1.8e-08M*
Cc1cc(OCC(=O)Nc2c(C)n(C)n(-c3ccccc3)c2=O)c2c3c(c(=O)oc2c1)CCC3	2%	0%	?	-24%	1.2e-08M*
COC(=O)[C@@H]1c2cc3c(c(O)c2[C@@H](O)C[C@]1(C)O)C(=O)c1c(O)cc2c(c1C3=O)O[C@H]1O[C@@]2(C)[C@@H](O)[C@H](N(C)C)[C@H]1O	1%[11.5 µM]	4%[11.4 µM]	1.1e-08M*	?	1.2e-08M*
Oc1cccc2cccnc12	-2%[11.5 µM]	-12%[11.4 µM]	3.8e-08M*	-21%[11.4 µM]	4.2e-08M*
